Entries with a potency or affinity are not part of this list. Active and inactive are the calls of the source.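 Rule for the calls: active = cell killing, with a fitted active concentration at or below twice the top valid dose tested; inconclusive = flat curve with moderate cell loss, or an unreliable fit; inactive = effect in the rising direction, plus the rest.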
Assay: HEK293T cell cytotoxicity, dose response, cytotoxicity control, plate reader, dry powder, set 10 (AID 743315)
Details: HEK293T viability, CellTiter-Glo ATP luminescence, 72 h; series mostly up to 26 µM

SMILES	outcome
S=c1[nH]c2ccccc2n1CCOc1ccccc1Cl	inactive
Cc1ccc(C(C)C)c(OCCn2c(=S)[nH]c3c(Cl)cccc32)c1	inactive
Cc1cccc(OCCn2c(=S)[nH]c3c(F)cccc32)c1	inactive
S=c1[nH]c2ccccc2n1CCOc1ccc(Cl)cc1	inactive
Fc1cccc(OCCn2c(=S)[nH]c3ccccc32)c1	inactive
Cc1ccc(C(C)C)c(OCCn2c(=S)[nH]c3cccc(Cl)c32)c1	inactive
Cc1cccc(OCCn2c(=S)[nH]c3cc(C(F)(F)F)ccc32)c1	inactive
S=c1[nH]c2ccccc2n1CCOc1ccccc1	inactive
Cc1ccccc1OCCn1c(=S)[nH]c2ccccc21	inactive
Cc1ccc(OCCn2c(=S)[nH]c3ccccc32)c(C)c1	inactive
Cc1ccc(OCCn2c(=S)[nH]c3ccccc32)c(C(C)C)c1	inactive
Cc1ccc(C(C)C)c(OCCn2c(=S)[nH]c3cccc(F)c32)c1	inactive
Cc1ccc(OCCn2c(=S)[nH]c3ccccc32)cc1	inactive
Cc1cccc2[nH]c(=S)n(CCOc3ccccc3)c12	inactive
Cc1cccc(OCCn2c(=S)[nH]c3cc(F)ccc32)c1	inactive
COc1cccc(OCCn2c(=S)[nH]c3ccccc32)c1	inactive
Cc1ccc(C)c(OCCn2c(=S)[nH]c3ccccc32)c1	inactive
COc1ccccc1OCCn1c(=S)[nH]c2ccccc21	inactive
Cc1ccc2c(c1)[nH]c(=S)n2CCOc1ccccc1	inactive
Fc1ccc(OCCn2c(=S)[nH]c3ccccc32)cc1	inactive
Cc1ccc(C(C)C)c(OCCn2c(=S)[nH]c3c(F)cccc32)c1	inactive

— PubChem BioAssay AID743315 (Broad Institute, 2014)
